Assay results published in PubChem BioAssay AID1159580 (chemical genetic matrix, 2015).
Screen size: about 5,500 compounds; about 2,000 (36%) were called active. Roughly 18% stayed inconclusive and do not appear here. Rule as the data show it: active = normalized growth mostly below about 0.91 (no sharp cut-off); inconclusive = no clear call, values can overlap the other calls; inactive = mostly above about 0.92. Some of the results follow.

Assay: chemical genetic growth profiling, strain panel (AID 1159580);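 also: tested at 20 µM; growth read once vehicle control cultures reached saturation at 30 °C; 1 = growth at the plate median or of vehicle wells; lower values mean less growth of the strain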
Conditions: growth OD
[1] = S. cerevisiae deletion strains, locus YAL013W, strain DEP1, stronger effect = lower value
[2] = S. cerevisiae deletion strains, locus YBR229C, strain ROT2, stronger effect = lower value
[3] = S. cerevisiae deletion strains, locus YDL101C, strain DUN1, stronger effect = lower value
[4] = S. cerevisiae deletion strains, locus YDR150W, strain NUM1, stronger effect = lower value
[5] = S. cerevisiae deletion strains, locus YEL061C, strain CIN8, stronger effect = lower value
[6] = S. cerevisiae deletion strains, locus YGR078C, strain PAC10, stronger effect = lower value
[7] = S. cerevisiae deletion strains, locus YHR030C, strain SLT2, stronger effect = lower value
[8] = S. cerevisiae deletion strains, locus YHR087W, strain rtc3, stronger effect = lower value
[9] = S. cerevisiae deletion strains, locus YJR043C, strain POL32, stronger effect = lower value
[10] = S. cerevisiae deletion strains, locus YJR075W, strain HOC1, stronger effect = lower value
[11] = S. cerevisiae deletion strains, locus YKL190W, strain CNB1, stronger effect = lower value
[12] = S. cerevisiae deletion strains, locus YLR039C, strain RIC1, stronger effect = lower value
[13] = S. cerevisiae deletion strains, locus YLR058C, strain SHM2 (second series), stronger effect = lower value
[14] = S. cerevisiae deletion strains, locus YLR085C, strain ARP6, stronger effect = lower value
[15] = S. cerevisiae deletion strains, locus YLR262C, strain YPT6, stronger effect = lower value
[16] = S. cerevisiae deletion strains, locus YML094W, strain GIM5, stronger effect = lower value
[17] = S. cerevisiae deletion strains, locus YMR219W, strain ESC1, stronger effect = lower value
[18] = S. cerevisiae deletion strains, locus YNL153C, strain GIM3, stronger effect = lower value
[19] = S. cerevisiae deletion strains, locus YNL298W, strain CLA4 (second series), stronger effect = lower value
[20] = S. cerevisiae deletion strains, locus YNL322C, strain KRE1, stronger effect = lower value
[21] = S. cerevisiae deletion strains, locus YNR030W, strain Alg12, stronger effect = lower value
[22] = S. cerevisiae deletion strains, locus YPL055C, strain LGE1, stronger effect = lower value
[23] = S. cerevisiae deletion strains, locus YPL241C, strain CIN2, stronger effect = lower value
[24] = S. cerevisiae deletion strains, locus YPR135W, strain CTF4, stronger effect = lower value
[25] = S. cerevisiae deletion strains, locus YDL134C, strain PPH21, stronger effect = lower value

Measured: normalized growth

Cc1[nH]n(C)c(=O)c1N=Nc1ccc(Cl)cc1
inactive: [4] 0.835 | S. cerevisiae deletion strains, locus YGR229C, strain SMI1, stronger effect = lower value 0.979 | [8] 0.926 | [9] 0.945 | [10] 0.912 | S. cerevisiae deletion strains, locus YNL128W, strain TEP1, stronger effect = lower value 0.965 | [20] 0.96 | [22] 0.78
active: [1] 0.892 | [2] 0.886 | S. cerevisiae deletion strains, locus YCL061C, strain MRC1, stronger effect = lower value 0.864 | [3] 0.82 | [5] 0.598 | [6] 0.906 | [7] 0.143 | S. cerevisiae deletion strains, locus YJL187C, strain SWE1, stronger effect = lower value 0.875 | [11] 0.915 | [12] 0.342 | [13] 0.912 | [14] 0.115 | [15] 0.393 | [16] 0.764 | [17] 0.924 | [18] 0.894 | [19] 0.689 | [21] 0.881 | [23] 0.753 | [24] 0.242

Cc1ccc(N=Nc2c(C)[nH]n(C)c2=O)cc1
inactive: [3] 0.918 | [4] 0.92 | [6] 0.959 | [8] 0.974 | [10] 0.969 | [11] 0.946 | [13] 0.955 | [17] 0.964 | [18] 0.945 | [19] 0.87 | [20] 0.991 | [21] 0.897 | [22] 0.847
active: [1] 0.931 | [2] 0.921 | [25] 0.886 | [5] 0.839 | [7] 0.433 | [9] 0.896 | [12] 0.332 | [14] 0.407 | [15] 0.352 | [16] 0.822 | [23] 0.82 | [24] 0.431

COc1cc(N2C(=O)C=CC2=O)cc(OC)c1OC
active: S. cerevisiae deletion strains, locus YDL214C, strain PRR2, stronger effect = lower value 0.159 | S. cerevisiae deletion strains, locus YDR477W, strain SNF1, stronger effect = lower value 0.176 | S. cerevisiae deletion strains, locus YER123W, strain YCK3, stronger effect = lower value 0.289 | S. cerevisiae deletion strains, locus YER133W, strain GLC7, stronger effect = lower value 0.226 | S. cerevisiae deletion strains, locus YFR019W, strain FAB1, stronger effect = lower value 0.378 | S. cerevisiae deletion strains, locus YGR040W, strain KSS1, stronger effect = lower value 0.191 | S. cerevisiae deletion strains, locus YGR052W, strain FMP48, stronger effect = lower value 0.156 | [7] 0.385 | S. cerevisiae deletion strains, locus YHR082C, strain KSP1, stronger effect = lower value 0.147 | S. cerevisiae deletion strains, locus YJL095W, strain BCK1, stronger effect = lower value 0.302 | S. cerevisiae deletion strains, locus YJL128C, strain PBS2, stronger effect = lower value 0.553 | S. cerevisiae deletion strains, locus YJR066W, strain TOR1, stronger effect = lower value 0.133 | S. cerevisiae deletion strains, locus YKL203C, strain TOR2, stronger effect = lower value 0.357 | S. cerevisiae deletion strains, locus YLR113W, strain HOG1, stronger effect = lower value 0.156 | S. cerevisiae deletion strains, locus YNL183C, strain NPR1, stronger effect = lower value 0.143 | S. cerevisiae deletion strains, locus YOR119C, strain RIO1, stronger effect = lower value 0.311 | S. cerevisiae deletion strains, locus YPL256C, strain CLN2, stronger effect = lower value 0.129
inactive: S. cerevisiae deletion strains, locus YAR019C, strain CDC15, stronger effect = lower value 0.924 | S. cerevisiae deletion strains, locus YBL105C, strain PKC1, stronger effect = lower value 0.958 | S. cerevisiae deletion strains, locus YBR135W, strain CKS1, stronger effect = lower value 0.95 | S. cerevisiae deletion strains, locus YBR136W, strain MEC1, stronger effect = lower value 0.935 | S. cerevisiae deletion strains, locus YBR160W, strain CDC28, stronger effect = lower value 0.958 | S. cerevisiae deletion strains, locus YDL017W, strain CDC7, stronger effect = lower value 0.975 | S. cerevisiae deletion strains, locus YDL028C, strain MPS1, stronger effect = lower value 0.958 | S. cerevisiae deletion strains, locus YDL108W, strain KIN28, stronger effect = lower value 0.952 | S. cerevisiae deletion strains, locus YDL132W, strain cdc53, stronger effect = lower value 0.94 | S. cerevisiae deletion strains, locus YDR052C, strain DBF4, stronger effect = lower value 0.959 | S. cerevisiae deletion strains, locus YDR054C, strain cdc34, stronger effect = lower value 0.947 | S. cerevisiae deletion strains, locus YDR226W, strain ADK1, stronger effect = lower value 0.928 | S. cerevisiae deletion strains, locus YFL009W, strain cdc4, stronger effect = lower value 0.968 | S. cerevisiae deletion strains, locus YFL029C, strain CAK1, stronger effect = lower value 0.915 | S. cerevisiae deletion strains, locus YFR003C, strain YPI1, stronger effect = lower value 0.989 | S. cerevisiae deletion strains, locus YFR028C, strain CDC14, stronger effect = lower value 0.928 | S. cerevisiae deletion strains, locus YGR092W, strain DBF2, stronger effect = lower value 0.967 | S. cerevisiae deletion strains, locus YHR079C, strain IRE1, stronger effect = lower value 0.955 | S. cerevisiae deletion strains, locus YIL147C, strain SLN1, stronger effect = lower value 0.982 | S. cerevisiae deletion strains, locus YJR016C, strain ILV3, stronger effect = lower value 0.973 | S. cerevisiae deletion strains, locus YKL048C, strain ELM1, stronger effect = lower value 0.947 | S. cerevisiae deletion strains, locus YKL193C, strain SDS22, stronger effect = lower value 0.939 | S. cerevisiae deletion strains, locus YMR001C, strain CDC5, stronger effect = lower value 0.928 | S. cerevisiae deletion strains, locus YMR205C, strain PFK2 (second series), stronger effect = lower value 0.941 | S. cerevisiae deletion strains, locus YMR277W, strain FCP1, stronger effect = lower value 0.926 | S. cerevisiae deletion strains, locus YNL006W, strain LST8, stronger effect = lower value 1 | S. cerevisiae deletion strains, locus YNL020C, strain ARK1, stronger effect = lower value 0.96 | S. cerevisiae deletion strains, locus YNL161W, strain CBK1, stronger effect = lower value 0.961 | S. cerevisiae deletion strains, locus YNL207W, strain RIO2, stronger effect = lower value 0.968 | S. cerevisiae deletion strains, locus YNL222W, strain SSU72, stronger effect = lower value 0.943 | S. cerevisiae deletion strains, locus YNL307C, strain MCK1 (second series), stronger effect = lower value 0.67 | S. cerevisiae deletion strains, locus YOL078W, strain AVO1, stronger effect = lower value 0.93 | S. cerevisiae deletion strains, locus YOR061W, strain CKA2, stronger effect = lower value 0.942 | S. cerevisiae deletion strains, locus YOR231W, strain MKK1, stronger effect = lower value 0.92 | S. cerevisiae deletion strains, locus YOR329C, strain SCD5, stronger effect = lower value 0.991 | S. cerevisiae deletion strains, locus YPL209C, strain IPL1, stronger effect = lower value 0.964 | S. cerevisiae deletion strains, locus YPR025C, strain CCL1, stronger effect = lower value 0.95 | S. cerevisiae deletion strains, locus YPR106W, strain ISR1, stronger effect = lower value 0.924 | S. cerevisiae deletion strains, strain NNK1, stronger effect = lower value 0.977 | S. cerevisiae deletion strains, strain TSCII, stronger effect = lower value 0.933

CCC(=O)Nc1cc(OC)cc(OC)c1
inactive: [1] 1 | [2] 1.01 | [3] 1.01 | [25] 1 | [4] 0.908 | [5] 1 | [6] 1.01 | [7] 1.01 | [8] 1 | [9] 0.963 | [10] 0.98 | [12] 1.04 | [13] 1.01 | [14] 0.973 | [15] 1.02 | [16] 1.03 | [17] 0.999 | S. cerevisiae deletion strains, locus YMR263W, strain SAP30, stronger effect = lower value 0.987 | [18] 0.997 | [19] 1.01 | [20] 1.01 | [21] 1.01 | S. cerevisiae deletion strains, locus YOL006C, strain TOP1, stronger effect = lower value 0.998 | [22] 1.13 | [23] 1.03 | [24] 1.06 | S. cerevisiae strains, strain wild type, stronger effect = lower value 1.02
